HT1080 IDH1KD tx: kills HT-1080 cells with IDH1 knockdown; actives 2% (n = 360,000); HT-1080 IDH1 knockdown viability, ATP luminescence, 48 h; AID 686971; Potency, µM (top dose mostly 46.1 µM), for inactives: at the highest dose activity, negative = toxicity, usual class: cytotoxic;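 also: 0% = DMSO wells and -100% = cell-free medium wells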
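Viability of IDH1-knockdown HT-1080 fibrosarcoma cells was assessed by CellTiter-Glo after 48 h at 37 °C with titrated compound; concentration-effect curves were classified by fit quality and response size.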
KB-3-1 cytotox: kills parental KB-3-1 adenocarcinoma cells; KB-3-1 viability, CellTiter-Glo ATP luminescence, 72 h; Potency, µM (series often up to 46.1 µM), hits mostly cytotoxic; actives 1.4% (n = 400,000); AID 1347075; also: nearly all actives have a fitted effect of over 60% in size
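Viability of parental KB-3-1 cells, measured by CellTiter-Glo luminescence, followed a 72 h incubation at 37 °C with pinned compounds in phenol-red-free DMEM containing 10% FBS.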
HT1080NT lethal: kills 2HG-producing HT-1080-NT fibrosarcoma cells; Potency, µM (titrated, usually from 46.1 µM), for inactives: at the highest dose activity, negative = less viability, usual class: cytotoxic; actives 1.6% (n = 360,000); HT-1080-NT fibrosarcoma viability, CellTiter-Glo ATP luminescence, 48 h;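 also: NT is the 2HG producing partner of a matched IDH1 knockdown line; 0% = DMSO-treated cells and -100% = media-only wells without cells; nearly all actives have a fitted effect of over 55% in size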
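Compounds were tested in concentration-response format on HT-1080-NT cells for 48 hours at 37 degrees C. Cell viability came from CellTiter-Glo luminescence; curves were classified by r2, response magnitude and activity.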
DT40 TDP1 CPT: DT40-hTDP1 cell growth loss with CPT; AID 686979; actives 12% (n = 420,000); chicken DT40 Tdp1-/-;hTDP1 cells + 20 nM CPT, ATP luminescence, 48 h; Potency, µM (highest dose often 46.2 µM), inactives show at the highest dose activity change, negative = growth inhibition, usual class: inhibitors; also: nearly all actives have a fitted effect of over 55% in size
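Chicken DT40 Tdp1-/- cells stably complemented with human TDP1 were seeded at 400 cells/well in medium containing 20 nM camptothecin, exposed to pin-transferred compounds, and grown at 37 °C for at least 48 hr. Viability was read as ATP luminescence.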
TDP1 cell noCPT: qHTS for Inhibitors of human tyrosyl-DNA phosphodiesterase 1 (TDP1): qHTS in cells in absence of CPT | DT40 Tdp1-/- hTDP1 cells, no CPT, ATP luminescence, 48 h | Potency, µM (titrated, usually from 46.2 µM), without a hit: top-dose activity change, negative = growth inhibition, most hits filed as inhibitors | actives 15% (n = 420,000); also: nearly all actives have a fitted effect of over 55% in size
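Compound effects on proliferation are scored in DT40 Tdp1-/-;hTDP1 cells in the absence of CPT. ATP levels (CellTiter-Glo luminescence) are recorded after a ≥48 hr, 37 °C incubation.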
KB-V1 cytotox: kills drug-selected multidrug resistant KB-V1 cells | KB-V1 MDR cells viability, CellTiter-Glo, 72 h | Potency, µM (doses to about 46.1 µM), usual class: cytotoxic | actives 3.4% (n = 400,000); also: nearly all actives have a fitted effect of over 60% in size
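Potencies derive from concentration-effect curves fitted to normalized luminescence (CellTiter-Glo) of KB-V1 cells treated for 72 h at 37 degrees C in phenol-red-free DMEM containing 10% FBS.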
The depositor's hits bear a star. An excerpt weighted towards active compounds, which were near 19% of everything screened. Calls follow the shape of the dose curve; as a rule, active = well fitted curve in the direction sought with a large enough effect; inconclusive = small, poorly fitted or top-dose-only effect, or another doubt; inactive = no such curve, though single readings can be large; an effect the other way counts as inactive or inconclusive. Unless noted, % is scaled to controls: 0 for no effect and ±100 for the full control effect; potency is read from the fitted curve at half-maximal effect.

For CCOC(=O)[C@]12CCC=C1N(Cc1ccc(Cl)cc1Cl)C(=O)[C@H](CC(=O)N1CCSCC1)C2 the results were HT1080 IDH1KD tx -4.1%, KB-3-1 cytotox inconclusive, HT1080NT lethal -7.1%, DT40 TDP1 CPT 23.1µM*, TDP1 cell noCPT 16.4µM* and KB-V1 cytotox inconclusive.
`O=C(NC1CC1)c1ccc(-c2cnc3cccnn23)cc1` gave HT1080 IDH1KD tx 1.7%, KB-3-1 cytotox inactive, HT1080NT lethal -8.6%, DT40 TDP1 CPT inconclusive, TDP1 cell noCPT inconclusive and KB-V1 cytotox inactive.
Screening O=c1cc2c(nn1Cc1ccccc1Cl)-c1ccccc1CC2 returned HT1080 IDH1KD tx -17.9%, KB-3-1 cytotox inactive, HT1080NT lethal -24.1%, DT40 TDP1 CPT -25.7%, TDP1 cell noCPT -18.3% and KB-V1 cytotox inactive.
Screening Oc1ccc(Cl)cc1Nc1nc2ccccc2n2cnnc12 returned KB-3-1 cytotox inactive, DT40 TDP1 CPT -22.5%, TDP1 cell noCPT inconclusive and KB-V1 cytotox inconclusive.
For COc1ccc(NC(=O)/C=C\C(=O)N(c2ccc(C(C)C)cc2)C(C(=O)NCc2ccco2)c2ccc(F)cc2)cc1 (configuration not stated) the results were DT40 TDP1 CPT 18.4µM* and TDP1 cell noCPT inconclusive.
COc1cc(C(=O)NCc2cccs2)ccc1OCc1c(C)noc1C was read as HT1080 IDH1KD tx 15.2%, KB-3-1 cytotox inactive, HT1080NT lethal 12.8%, DT40 TDP1 CPT -3.5%, TDP1 cell noCPT inconclusive and KB-V1 cytotox inactive.
Screening Cc1ccc(-n2ncc3c(NC4CCCCC4)ncnc32)cc1C returned KB-3-1 cytotox inactive, DT40 TDP1 CPT inconclusive, TDP1 cell noCPT inconclusive and KB-V1 cytotox inactive.
`CCOc1ccc(CN(C)C(=O)CNC(=O)c2cc(OC)c(OC)c(OC)c2)cc1` gave HT1080 IDH1KD tx 1.2%, KB-3-1 cytotox inactive, HT1080NT lethal 10.3%, DT40 TDP1 CPT 0.8%, TDP1 cell noCPT -17.9% and KB-V1 cytotox inactive.
Screening O=[N+]([O-])c1nn(-c2ccc3c(c2)OCCO3)n(O)c1=NCc1ccc(F)cc1 returned HT1080 IDH1KD tx -2.5%, KB-3-1 cytotox inactive, HT1080NT lethal -4.0%, DT40 TDP1 CPT inconclusive, TDP1 cell noCPT inconclusive and KB-V1 cytotox inconclusive.
For CCN1CCN(CCCNC(=O)c2ccc3c(c2)N(Cc2ccccc2)CCS3)CC1 the results were HT1080 IDH1KD tx inconclusive, KB-3-1 cytotox inactive, HT1080NT lethal -18.1%, DT40 TDP1 CPT 23.1µM*, TDP1 cell noCPT inconclusive and KB-V1 cytotox inactive.
Screening Cc1c(CN(C)C(=O)c2cc(-c3ccccc3)nc3ccc(Br)cc23)cnn1C returned KB-3-1 cytotox inactive, DT40 TDP1 CPT 20.6µM*, TDP1 cell noCPT 10.3µM* and KB-V1 cytotox inactive.
For Cc1ccc(-n2cc(CN3CCN(Cc4nccn4C)CC3)c(-c3cccc(C)c3)n2)cc1 the results were HT1080 IDH1KD tx inconclusive, KB-3-1 cytotox inconclusive, HT1080NT lethal -18.5%, DT40 TDP1 CPT inconclusive, TDP1 cell noCPT inconclusive and KB-V1 cytotox inactive.
For COc1ccc(C(=O)NCC(c2ccc3c(c2)OCO3)N2CCN(c3ccc(F)cc3)CC2)cc1 (configuration not stated) the results were KB-3-1 cytotox inactive, DT40 TDP1 CPT 3.26µM*, TDP1 cell noCPT 1.64µM* and KB-V1 cytotox inactive.
Screening CCn1c(N2CCN(Cc3ccc([N+](=O)[O-])cc3)CC2)nc2ccccc21 returned HT1080 IDH1KD tx -8.0%, KB-3-1 cytotox inactive, HT1080NT lethal -3.0%, DT40 TDP1 CPT inconclusive, TDP1 cell noCPT 20.6µM* and KB-V1 cytotox inconclusive.
For Cc1ccc(Cc2nc3ccccc3nc2SCC(=O)Nc2ccc3c(c2)OCO3)cc1 the results were KB-3-1 cytotox inactive, DT40 TDP1 CPT inconclusive, TDP1 cell noCPT inconclusive and KB-V1 cytotox inactive.
CCN1c2ccccc2N(C)C1(C)c1ccccc1 (configuration not stated) was read as HT1080 IDH1KD tx inconclusive, KB-3-1 cytotox inconclusive, HT1080NT lethal inconclusive, DT40 TDP1 CPT 3.66µM*, TDP1 cell noCPT 3.66µM* and KB-V1 cytotox inactive.
Cc1cccc(/C=N\Nc2cn[nH]c(=O)c2Cl)c1 was read as HT1080 IDH1KD tx inconclusive, KB-3-1 cytotox inactive, HT1080NT lethal -9.7%, DT40 TDP1 CPT inconclusive, TDP1 cell noCPT -17.8% and KB-V1 cytotox 4.11µM*.
For Cc1ccccc1-c1csc(C(O)c2cccnc2)n1 (configuration not stated) the results were HT1080 IDH1KD tx 2.1%, KB-3-1 cytotox inactive, HT1080NT lethal 1.7%, DT40 TDP1 CPT inconclusive, TDP1 cell noCPT inconclusive and KB-V1 cytotox inactive.
For N#Cc1nc(Nc2cccc(Cl)c2)c2ncn(C3CCCC3)c2n1 the results were KB-3-1 cytotox inactive and KB-V1 cytotox inactive.
CC(C)(C)NC(=O)CN(C(=O)Cn1nnc(-c2ccc(Cl)cc2)n1)C1CCN(Cc2ccccc2)CC1 was read as HT1080 IDH1KD tx inconclusive, KB-3-1 cytotox inactive, HT1080NT lethal inconclusive, DT40 TDP1 CPT inconclusive, TDP1 cell noCPT 20.6µM* and KB-V1 cytotox inactive.
`COc1ccc(OC)c2sc(N3CCN(C(=O)c4ccco4)CC3)nc12` gave KB-3-1 cytotox inactive, DT40 TDP1 CPT -2.5%, TDP1 cell noCPT -19.7% and KB-V1 cytotox inactive.

Source: PubChem BioAssay
